PINK1 expr mod – modulators of PINK1 expression; 410,000 tested, 0.2% active; PINK1 immunofluorescence, high-content cytometry, 24 h; AID 624263; Potency, µM (highest dose often 76.6 µM), without a hit: at the top dose activation (PINK1 increase), actives largely listed as activators; active = well fitted activation curve with a large enough effect; inconclusive = small, poorly fitted or top-dose-only effect; cell line not stated here; note: potency is the fitted concentration of half-maximal effect; % of control where 0% means no effect; nearly all actives have a fitted effect of over 65% in size
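Fluorescence from anti-PINK1 antibody, together with nuclear and cell stains, was scanned on a laser-scanning cytometer. Before staining, stable-line cells were incubated 24 hours with compounds at 5 concentrations; primary antibody 12 h at 10 degrees C.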
p53 reactivator – re-activators of mutant p53; H1299 p53-A138V BP100-luciferase reporter, luminescence, 24 h; Potency, µM (doses to about 92.2 µM), inactives show at the top dose activity change, positive = activation, hits mostly activators; 320,000 tested, 0.063% active; AID 504706; note: potency is the fitted concentration of half-maximal effect; % of control where 0% means no effect; nearly all actives have a fitted effect of over 45% in size
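H1299 (p53-null), stable ts p53-A138V + BP100-Luc; 1000 cells/well, Opti-MEM/10% FBS; cpd 4 pt, 1:5; 24 h, 37 deg C, 5% CO2; detection reagent 10 min RT; luminescence.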
CCT modulator – changes cytosolic chaperonin activity | purified chaperonin ATPase assay, HTRF ADP detection, 30 min | activity change, % (test concentration not listed), hits read low | 360,000 tested, 0.3% active | AID 651819; in the data active = activity change below about -30%; note: % is set by controls: 0 for no effect and ±100 for the full control effect
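Enzyme 40 or 20 nM (batch-dependent) in Tris pH 7.4/KCl/MgCl2/DTT; cpd 76 uM single point; ATP 10 uM; 30 min 37 °C; Transcreener ADP HTRF detection, 30 min RT; ratio 665/615.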
ALOX12 inh – ALOX12 (human) lipoxygenase inhibition | Potency, µM (doses to about 108 µM), for the others: top-dose activity change, negative = inhibition, most hits filed as inhibitors | purified 12hLO, xylenol orange hydroperoxide absorbance | 580,000 tested, 1.1% active | P18054; note: potency is the fitted concentration of half-maximal effect; % is set by controls: 0 for no effect and ±100 for the full control effect
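Hydroperoxide product was detected by ferrous iron/xylenol orange as the 573 to 405 nm absorbance ratio. Arachidonic acid at 40 uM (final) was turned over for 30 min at room temperature by 150 nM human 12hLO, pH 7.0 Hepes buffer, after 15 min compound preincubation.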
S-ASM inh – human S-ASM enzyme inhibition; placental ASM, HMU-PC fluorogenic substrate, 60 min; Potency, µM (doses to about 57.5 µM), for inactives: at the top dose activity change, negative = inhibition, most hits filed as inhibitors; 340,000 tested, 0.006% active; AID 504937; note: potency is the fitted concentration of half-maximal effect
Target sequence (P17405 47-631 limits assumed): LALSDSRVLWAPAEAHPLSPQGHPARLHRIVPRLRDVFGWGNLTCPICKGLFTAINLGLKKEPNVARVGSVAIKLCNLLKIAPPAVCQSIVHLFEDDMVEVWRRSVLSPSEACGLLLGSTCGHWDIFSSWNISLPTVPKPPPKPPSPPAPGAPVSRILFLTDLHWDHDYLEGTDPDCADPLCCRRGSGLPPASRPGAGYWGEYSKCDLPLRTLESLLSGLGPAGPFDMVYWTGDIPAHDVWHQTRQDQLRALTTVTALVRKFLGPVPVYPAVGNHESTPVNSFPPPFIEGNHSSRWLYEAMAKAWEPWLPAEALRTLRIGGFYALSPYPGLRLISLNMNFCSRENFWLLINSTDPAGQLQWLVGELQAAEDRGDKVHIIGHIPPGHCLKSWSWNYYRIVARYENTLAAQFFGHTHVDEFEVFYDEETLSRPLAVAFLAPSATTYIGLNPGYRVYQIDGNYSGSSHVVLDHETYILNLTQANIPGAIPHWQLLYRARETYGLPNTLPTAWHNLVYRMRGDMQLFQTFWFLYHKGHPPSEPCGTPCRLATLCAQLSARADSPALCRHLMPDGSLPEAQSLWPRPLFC
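Steps: dispense placental human ASM, pin compound, wait 10 min at room temperature, add HMU-PC0 substrate at 9 uM final, incubate 60 min at 37 °C, add stop solution raising pH to 10, read fluorescence.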
Mm-Cpn inhibitor – inhibitors of Methanococcus maripaludis chaperonin TRiC (MmCpn); purified Mm-Cpn ATPase, ADP Transcreener TR-FRET; 330,000 tested, 0.031% active; Potency, µM (doses to about 76.9 µM), inactives show top-dose activity, negative = inhibition, hits mostly inhibitors; note: potency is the fitted concentration of half-maximal effect; % is set by controls: 0 for no effect and ±100 for the full control effect; nearly all actives have a fitted effect of over 80% in size
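25 nM Mm-CPN + cpd, 10 min 37°C; + 10 uM ATP, 30 min 37°C; buffer 30 mM Tris pH 7.4, 100 mM KCl, 5 mM MgCl2, 1 mM DTT; Transcreener ADP HTRF detection 30 min RT.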
* hit, by the source's call; [ ] = remark or other dose. Rows were chosen to be rich in hits. Some 1.4% of all compounds tested hit in one or more screens of this group. Unless noted, calls come from the whole dose curve; as a rule, active = well fitted curve in the direction sought with a large enough effect; inconclusive = small, poorly fitted or top-dose-only effect, or another doubt; inactive = no such curve, though single readings can be large; an effect the other way counts as inactive or inconclusive.

How did Cc1cccc(Nc2nc(-c3ccc(O)cc3O)cs2)n1 do in these assays?
PINK1 expr mod: 0%; p53 reactivator: -24%; CCT modulator: 0; ALOX12 inh: 25µM*; S-ASM inh: inconclusive; Mm-Cpn inhibitor: -2%

What do the screens show for `O=C(Nc1ccc(Cl)cc1)[C@@H]1[C@@H]2C(=O)N(c3ccc4ccccc4c3)C(=O)[C@@H]2[C@H]2C=CC=NN21`?
PINK1 expr mod: 0%; p53 reactivator: -1%; CCT modulator: 3; ALOX12 inh: 18µM*; S-ASM inh: -2%; Mm-Cpn inhibitor: -1%

What do the screens show for `CC(C)OC(=O)c1c(-c2ccccc2Cl)csc1NC(=O)CCCC(=O)O`?
ALOX12 inh: -2%

What do the screens show for `O=C(OCCc1ccccc1)c1ccccc1`?
ALOX12 inh: -2%[176 µM]

How did COc1ccc([N+](=O)[O-])cc1NC(=O)CSCc1ccc(Br)cc1 do in these assays?
PINK1 expr mod: 4%; p53 reactivator: -13%; CCT modulator: -5; ALOX12 inh: inconclusive; S-ASM inh: -3%; Mm-Cpn inhibitor: 0%

What do the screens show for `Cc1cc(I)c(-c2c(I)cc(C)c(N)c2C)c(C)c1N`?
ALOX12 inh: -18%

Results for COC(=O)c1ccc(-c2ccc(C(c3c(C)[nH][nH]c3=O)c3c(C)[nH][nH]c3=O)o2)cc1 ?
PINK1 expr mod: 0%; p53 reactivator: -4%; CCT modulator: 1; ALOX12 inh: 35µM*; S-ASM inh: 2%; Mm-Cpn inhibitor: -4%

How did CC(C)(C)c1ccc(C(=O)NC(=S)Nc2nc3c(s2)CCCC3)cc1 do in these assays?
PINK1 expr mod: -2%; p53 reactivator: inconclusive; CCT modulator: -5; ALOX12 inh: 45µM*; S-ASM inh: -3%; Mm-Cpn inhibitor: 1%

Results for O=C(NNC(=S)NCc1ccccc1)c1ccc2c(c1)OCO2 ?
PINK1 expr mod: 0%; p53 reactivator: 13%; CCT modulator: 1; ALOX12 inh: 8%; S-ASM inh: 5%; Mm-Cpn inhibitor: -1%

Results for S=C(NCc1cccnc1)NC1CC1 ?
ALOX12 inh: -24%

What do the screens show for `COc1cccc(C(=O)Nc2c(C)n[nH]c2C)c1`?
PINK1 expr mod: 1%[38.3 µM]; p53 reactivator: 4%; CCT modulator: -75*; ALOX12 inh: -3%; S-ASM inh: -1%; Mm-Cpn inhibitor: -1%

Results for O=C(NC1CCCC1)C(c1ccncc1)N(C(=O)c1ccco1)c1ccc(F)c(Cl)c1 (centres undefined) ?
PINK1 expr mod: 2%; p53 reactivator: 1%; CCT modulator: -36*; ALOX12 inh: inconclusive; S-ASM inh: 0%; Mm-Cpn inhibitor: 2%

Results for O=C1N(Cc2cccnc2)C[C@@H]2C[C@@H](c3cccc(OCc4ccccc4)c3)N3CCC[C@@]123 ?
PINK1 expr mod: 2%; p53 reactivator: -4%; CCT modulator: 3; ALOX12 inh: -6%; S-ASM inh: 1%; Mm-Cpn inhibitor: -7%

What do the screens show for `Cc1cc(C)c(O)c(-c2n[nH]c3c2C(c2cccc(O)c2)N(Cc2cccnc2)C3=O)c1` (centres undefined)?
ALOX12 inh: -15%

What do the screens show for `CC1CCCN(CCCOc2ccc(Br)cc2Cl)C1` (centres undefined)?
PINK1 expr mod: 3%; p53 reactivator: 0%; CCT modulator: -3; ALOX12 inh: 1.1µM*; S-ASM inh: -1%; Mm-Cpn inhibitor: 2%

Results for Cc1cccc(NC(=O)CCc2nc3sc4c(c3c(=O)[nH]2)CCCC4)n1 ?
PINK1 expr mod: 1%; p53 reactivator: -6%; CCT modulator: -1; ALOX12 inh: inconclusive; S-ASM inh: -1%; Mm-Cpn inhibitor: 0%

Results for O=C(C1=Cc2cc(Cl)ccc2OC1)N1CCN(S(=O)(=O)c2cc(F)ccc2F)CC1 ?
ALOX12 inh: 40µM*

How did Oc1ccccc1/C=N/Nc1ccccc1 do in these assays?
PINK1 expr mod: inconclusive; p53 reactivator: inconclusive; CCT modulator: -3; ALOX12 inh: 32µM*; S-ASM inh: -6%; Mm-Cpn inhibitor: 1%

How did N#Cc1c(N)nc(SCC(=O)C23CC4CC(CC(C4)C2)C3)c(C#N)c1-c1ccc(Cl)cc1 do in these assays?
PINK1 expr mod: 6%; p53 reactivator: 5%; CCT modulator: -40*; ALOX12 inh: 6%; S-ASM inh: 56%; Mm-Cpn inhibitor: -7%

What do the screens show for `O=C(O)c1sccc1S(=O)(=O)N1CCN(c2ccc(C(F)(F)F)cn2)CC1`?
PINK1 expr mod: 0%; p53 reactivator: -2%; CCT modulator: 1; ALOX12 inh: 0%; S-ASM inh: 5%; Mm-Cpn inhibitor: -2%

Results for COc1ccc(CCNC(=O)c2ccc(N3CC4CC(C3)[C@H]3CCCC(=O)N3C4)nc2)cc1OC (some centres undefined) ?
ALOX12 inh: 22%

What do the screens show for `COc1ccc(OC)c(C2C=C(C34CC5CC(CC(C5)C3)C4)NC(=S)N2)c1` (centres undefined)?
PINK1 expr mod: 3%; p53 reactivator: 4%; CCT modulator: -1; ALOX12 inh: 32µM*; S-ASM inh: 2%; Mm-Cpn inhibitor: 1%

Results for CCOC(=O)C1Nc2ccc(Br)cc2C2C=CCC12 (centres undefined) ?
PINK1 expr mod: 5%; CCT modulator: -2; ALOX12 inh: inconclusive; S-ASM inh: -2%; Mm-Cpn inhibitor: -7%

Results for COc1ccc(C)cc1S(=O)(=O)N(CC(=O)O)c1ccc(F)cc1 ?
PINK1 expr mod: 2%; CCT modulator: -33*; ALOX12 inh: 29%; S-ASM inh: 1%

Results for Cc1ccc(C)c(C(C)NC(=O)C2CCCC2)c1 (centres undefined) ?
PINK1 expr mod: 2%; p53 reactivator: 0%; CCT modulator: -1; ALOX12 inh: -20%; S-ASM inh: -5%; Mm-Cpn inhibitor: inconclusive

How did OCc1ccc(CN2C[C@H](O)C[C@H]2c2nc(-c3cccnc3)no2)o1 do in these assays?
ALOX12 inh: -4%[176 µM]

What do the screens show for `O=C(Cc1nc2ccccc2[nH]1)c1cccc([N+](=O)[O-])c1`?
PINK1 expr mod: 14µM*; p53 reactivator: 5%; CCT modulator: -2; ALOX12 inh: -14%; S-ASM inh: -2%; Mm-Cpn inhibitor: 1%

What do the screens show for `Fc1ccc(-c2cc(C(F)(F)C(F)F)[nH]n2)cc1`?
PINK1 expr mod: 1%; p53 reactivator: 13%; CCT modulator: -37*; ALOX12 inh: inconclusive; S-ASM inh: -1%; Mm-Cpn inhibitor: 0%

Results for COc1cccc(C2c3cc4c(cc3OC(NNC(N)=O)C2C)OCO4)c1O (centres undefined) ?
PINK1 expr mod: -3%; CCT modulator: -2; ALOX12 inh: 16µM*; S-ASM inh: -1%

How did CN(CC1CCOCC1)C(=O)CC1C(=O)NCCN1Cc1ccc(Cl)c(F)c1 (centres undefined) do in these assays?
PINK1 expr mod: -1%; p53 reactivator: 0%; CCT modulator: -42*; ALOX12 inh: inconclusive; S-ASM inh: 13%; Mm-Cpn inhibitor: 3%

What do the screens show for `Fc1cccc(NC(=S)NC2CC2)c1`?
ALOX12 inh: -15%

Results for CCCCNC1c2ccccc2C(=O)N1Cc1ccccc1 (centres undefined) ?
PINK1 expr mod: 12%; p53 reactivator: inconclusive; CCT modulator: 0; ALOX12 inh: 40µM*; S-ASM inh: -9%; Mm-Cpn inhibitor: 0%

What do the screens show for `COc1ccccc1-c1n[nH]c(=S)n1-c1ccccc1`?
PINK1 expr mod: -2%; p53 reactivator: inconclusive; CCT modulator: -1; ALOX12 inh: inconclusive; S-ASM inh: -2%; Mm-Cpn inhibitor: inconclusive

Results for CCc1ccc(-c2cc(C(=O)NCc3ccco3)c3ccccc3n2)cc1 ?
ALOX12 inh: 14µM*

What do the screens show for `Oc1ccc(/C=N/NC(=S)NC2CC3CCC2C3)cc1` (centres undefined)?
PINK1 expr mod: 2%; p53 reactivator: 19%; CCT modulator: 0; ALOX12 inh: 18µM*; S-ASM inh: -2%; Mm-Cpn inhibitor: inconclusive

Assay outcomes as filed in PubChem BioAssay.
